Bioassay records: PubChem, National Center for Advancing Translational Sciences (NCATS)
Compounds with a hit are over-represented: about 21% of the library has one in this group of screens.
D3 antag: D3 dopamine receptor (human) antagonism | max response, negative = inhibition, % | 2.5% of 360,000 active | AID 652054 | P35462 | D3R cells, DiscoveRx beta-arrestin luminescence, antagonist mode; hits give low values; in the data active = max response below about -50%; inconclusive = no clear call, values can overlap the other calls; note: % is set by controls: 0 for no effect and ±100 for the full control effect
Target sequence (P35462 whole entry, looked up): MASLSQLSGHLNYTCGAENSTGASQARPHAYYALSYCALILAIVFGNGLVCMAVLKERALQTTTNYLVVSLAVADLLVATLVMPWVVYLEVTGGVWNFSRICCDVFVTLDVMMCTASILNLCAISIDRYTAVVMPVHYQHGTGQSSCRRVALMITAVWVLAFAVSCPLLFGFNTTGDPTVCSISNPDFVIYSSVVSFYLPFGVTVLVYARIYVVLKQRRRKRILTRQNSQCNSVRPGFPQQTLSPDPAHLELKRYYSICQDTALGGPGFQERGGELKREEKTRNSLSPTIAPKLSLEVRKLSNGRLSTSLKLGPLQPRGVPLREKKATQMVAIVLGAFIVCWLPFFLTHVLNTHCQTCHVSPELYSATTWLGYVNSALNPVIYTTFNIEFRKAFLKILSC
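Cells expressing the human receptor were seeded at 1500 cells/well, incubated overnight at 37 degrees C in 5% CO2, then exposed to library compounds with dopamine controls for 90 minutes at 37 degrees C before luminescent detection.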
IL1B secr inh: inhibitors of inflammasome signaling (IL-1 beta secretion); THP-1 LPS/ATP IL-1B secretion, AlphaLISA, 16 h; hits give low values; activity change, % at 57.5 µM; 4.7% of 360,000 active; AID 743279; in the data active = activity change below about -50%; inconclusive = mostly about -30% to -49%; note: % is set by controls: 0 for no effect and ±100 for the full control effect
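THP-1 cells pretreated 1 hr with compounds (up to 57.5 uM final), then stimulated with LPS (250 ng/mL final) plus ATP (1.25 mM final); secreted IL-1B measured by AlphaLISA after 16 hr, decreased signal indicating inhibition.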
DT40 TDP1 CPT: growth inhibition of DT40 Tdp1-/-;hTDP1 cells with camptothecin (screen for TDP1 inhibitors); chicken DT40 Tdp1-/-;hTDP1 cells + 20 nM CPT, ATP luminescence, 48 h; Potency, µM (highest dose often 46.2 µM), for the others: at the highest dose activity change, negative = growth inhibition, hits mostly inhibitors; 12% of 420,000 active; AID 686979; note: potency is the fitted concentration of half-maximal effect; % is set by controls: 0 for no effect and ±100 for the full control effect; nearly all actives have a fitted effect of over 55% in size
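Cell growth measured by CellTiter-Glo luminescence after a minimum 48 h, 37 C compound exposure with 20 nM CPT in Tdp1-knockout DT40 cells stably expressing hTDP1, seeded 400/well; qHTS titration format.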
DT40 TDP1 no CPT: qHTS for Inhibitors of human tyrosyl-DNA phosphodiesterase 1 (TDP1): qHTS in cells in absence of CPT | DT40 Tdp1-/- hTDP1 cells, no CPT, ATP luminescence, 48 h | Potency, µM (highest dose often 46.2 µM), without a hit: top-dose activity change, negative = growth inhibition, hits mostly inhibitors | 15% of 420,000 active; note: potency is the fitted concentration of half-maximal effect; % is set by controls: 0 for no effect and ±100 for the full control effect; nearly all actives have a fitted effect of over 55% in size
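DT40 Tdp1-/-;hTDP1 cells, no CPT (DMSO vehicle only), 400 cells/well; compounds pin-transferred; ≥48 hr, 37 °C; CellTiter-Glo 30 min RT dark, luminescence read.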
D3 ag: activates the human D3 dopamine receptor | P35462 | D3R DiscoveRx beta-arrestin cells, luminescence, 90 min | 0.58% of 410,000 active | max activation, % | AID 652048; in the data active = max activation above about 30%; note: 0% is about no effect
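Agonist-mode cell screen: cells plated at 1500/well and incubated overnight at 37 °C, then exposed to library compounds for 90 min at 37 °C. Detection reagent was added for 30–60 min at room temperature, and luminescence was read.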
ClpP mod: qHTS Assay for Activators of ClpP | purified B. subtilis ClpP, FRET peptide cleavage, 20 min | 1.9% of 340,000 active | ATP-dependent Clp protease proteolytic subunit (Bacillus subtilis (strain 168)), P80244 | Potency, µM (titrated, usually from 57.5 µM), for inactives: at the highest dose activity change, negative = active | AID 651965, 2013; active = well fitted falling curve with a large enough effect; inconclusive = small, poorly fitted or top-dose-only effect; inactive = no such curve, though single readings can be large or run the other way; note: potency is the fitted concentration of half-maximal effect; the source files actives as falling curves though it sought activators and does not explain the sign; nearly all actives have a fitted effect of over 65% in size
Target sequence (P80244 whole entry, looked up): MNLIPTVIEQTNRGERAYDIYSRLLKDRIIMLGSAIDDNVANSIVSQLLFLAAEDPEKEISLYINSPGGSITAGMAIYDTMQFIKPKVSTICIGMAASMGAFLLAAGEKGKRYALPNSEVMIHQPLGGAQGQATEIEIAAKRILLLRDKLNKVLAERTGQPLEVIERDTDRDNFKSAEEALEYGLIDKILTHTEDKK
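Purified B. subtilis ClpP, 10 microg/mL final in Tris/HCl pH8 with KCl, BSA, glycerol and Tween-20, cleaved an Abz/nitrotyrosine-quenched decapeptide. Fluorescence (ex 320, em 430) was read at 0 and 20 min at room temperature. Delta was normalized to 5.8 microM ADEP and DMSO/no-enzyme controls.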
Starred values were filed as active, the others as inactive. Unless noted, calls come from the whole dose curve; as a rule, active = well fitted inhibition curve with a large enough effect; inconclusive = small, poorly fitted or top-dose-only effect; inactive = flat fitted curve, though single readings scatter.

CCOC(=O)c1c(SCC(=O)Nc2nc3ccc(C)cc3s2)nc(=O)[nH]c1C was read as DT40 TDP1 CPT 0.1%, DT40 TDP1 no CPT 5.4%, D3 ag 0.8 and ClpP mod -0.8%.
Screening CCS(=O)(=O)C(C)(CCl)C(=O)Nc1ccc(C(=O)OC)cc1 (stereo unspecified) returned D3 antag -6.3, IL1B secr inh 1.9, DT40 TDP1 CPT -20.6%, DT40 TDP1 no CPT inconclusive, D3 ag -14.6 and ClpP mod -0.7%.
For O=C(NCc1cccc(C(F)(F)F)c1)C1CC(c2ccccc2F)=NO1 (stereo unspecified) the results were D3 antag 0.0, IL1B secr inh -22.7, DT40 TDP1 CPT inconclusive, DT40 TDP1 no CPT 29.1µM*, D3 ag 0.1 and ClpP mod -7.2%.
`CCOC(=O)c1cccc(NC(=O)c2ccc3snnc3c2)c1` gave DT40 TDP1 CPT inconclusive, DT40 TDP1 no CPT 18.4µM*, D3 ag 2.3 and ClpP mod -4.1%.
Screening CC1(C)CC[C@@]23CC[C@]4(C)[C@@](OC2=O)(C3C1)[C@H]1O[C@H]1C1[C@@]2(C)CC[C@H](O)C(C)(C)C2CC[C@]14C (stereo partly specified) returned D3 antag 20.4, IL1B secr inh 12.6, DT40 TDP1 CPT 0.0%, DT40 TDP1 no CPT -12.5%, D3 ag -5.3 and ClpP mod 1.5%.
Screening CCCc1cc(N2CCN(c3ccccc3F)CC2)n2cnnc2n1 returned DT40 TDP1 CPT 18.4µM*, DT40 TDP1 no CPT 25.9µM*, D3 ag 5.5 and ClpP mod 1.8%.
For CCn1c(N2CCN(C(=S)Nc3ccc(OC)cc3)CC2)nc2ccccc21 the results were D3 antag -7.0, IL1B secr inh -19.9, DT40 TDP1 CPT 14.6µM*, DT40 TDP1 no CPT 14.6µM*, D3 ag -3.7 and ClpP mod -3.6%.
`Cc1ccc2cc(CN(C(=O)c3cccc(Cl)c3)c3ccccc3)c(=O)[nH]c2c1` gave DT40 TDP1 CPT 11.6µM*, DT40 TDP1 no CPT 18.4µM*, D3 ag -0.7 and ClpP mod -26.4%.
Screening O=C(CSc1n[nH]c(=O)n1-c1cccnc1)Nc1ccccc1 returned D3 antag 3.7, IL1B secr inh 6.1, DT40 TDP1 CPT 3.6%, DT40 TDP1 no CPT 1.3%, D3 ag -0.3 and ClpP mod -3.4%.
For CCOc1ccc(NC(=O)CSc2nnc(-c3ccc(OCC)cc3)o2)cc1 the results were DT40 TDP1 CPT -16.9%, DT40 TDP1 no CPT 4.0%, D3 ag -17.9 and ClpP mod 6.2%.
Screening O=C(c1cc2cc(Br)ccc2o1)N1CCN(c2ccccc2)CC1 returned D3 antag 5.0, IL1B secr inh 2.7, DT40 TDP1 CPT -1.6%, DT40 TDP1 no CPT inconclusive, D3 ag 4.9 and ClpP mod -1.3%.
COc1cccc(Oc2ccc(C(F)(F)F)cc2NC(=O)CN2C(=O)NC3(CCCC3)C2=O)c1 was read as D3 antag -22.6, IL1B secr inh -30.0, DT40 TDP1 CPT 14.6µM*, DT40 TDP1 no CPT inconclusive, D3 ag 7.0 and ClpP mod 1.6%.
`O=C(C[C@H]1C/C=C\CC[C@H](Cc2ccc(F)cc2)C(=O)OC[C@H]2CCCN2C1=O)NCCO` gave D3 antag -2.6, IL1B secr inh 13.8, DT40 TDP1 CPT -30.5%, DT40 TDP1 no CPT 2.9%, D3 ag 4.8 and ClpP mod -3.7%.
`CCOc1ccc(NC(=O)C2CCCN(S(C)(=O)=O)C2)cc1` (stereo unspecified) gave D3 antag -7.4, IL1B secr inh 5.4, DT40 TDP1 CPT 9.5%, DT40 TDP1 no CPT 7.4% and D3 ag -11.1.
For c1ccc(-c2cccc(N3CCCC4(CCNCC4)C3)c2)cc1 the results were DT40 TDP1 CPT 11.6µM* and DT40 TDP1 no CPT 20.6µM*.
Screening O=C(Cc1ccccc1)NCC(=O)N/N=C/c1ccc([N+](=O)[O-])s1 returned D3 antag -23.8, IL1B secr inh inconclusive, DT40 TDP1 CPT 23.1µM*, DT40 TDP1 no CPT 14.6µM* and D3 ag 2.9.
Screening COc1ccc(-c2csc(NC(=O)c3ccccc3NS(=O)(=O)c3ccc(C)cc3)n2)cc1 returned D3 antag 6.2, IL1B secr inh -21.3, DT40 TDP1 CPT inconclusive, DT40 TDP1 no CPT 14.6µM*, D3 ag 8.3 and ClpP mod inconclusive.
`O=C(CC(Sc1ccc(Br)cc1)C(=O)O)c1ccc(F)cc1` (stereo unspecified) gave D3 antag inconclusive, IL1B secr inh -92.4*, DT40 TDP1 CPT 9.2µM*, DT40 TDP1 no CPT 4.61µM*, D3 ag -8.0 and ClpP mod -8.5%.
COc1cccc(CNC(=O)c2cc3c(=O)oc4ccc(C)cc4c3s2)c1 was read as DT40 TDP1 CPT inconclusive, DT40 TDP1 no CPT 20.6µM*, D3 ag 2.7 and ClpP mod -28.1%.
For CSCCC(NS(=O)(=O)c1ccc(Cl)cc1)C(=O)OCC(=O)N1CCCc2ccccc21 (stereo unspecified) the results were D3 antag 0.1, IL1B secr inh -4.0, DT40 TDP1 CPT 23.1µM*, DT40 TDP1 no CPT 18.4µM* and D3 ag 0.2.
Screening Cn1c(=NC(=O)c2ccc(S(=O)(=O)N3CCCc4ccccc43)cc2)sc2cc(S(C)(=O)=O)ccc21 returned D3 antag 7.1, IL1B secr inh -17.0, DT40 TDP1 CPT -2.8%, DT40 TDP1 no CPT -12.2%, D3 ag 22.5 and ClpP mod -2.6%.
COc1cc(/C=C2/NC(=O)N(Cc3ccccc3F)C2=O)ccc1O was read as D3 antag -10.9, IL1B secr inh inconclusive, DT40 TDP1 CPT inconclusive, DT40 TDP1 no CPT inconclusive and D3 ag 2.1.
`O=C(c1ccccc1)N1CCCC(C(=O)N2CCN(c3ccccc3)CC2)C1` (stereo unspecified) gave D3 antag -5.6, IL1B secr inh 9.3, DT40 TDP1 CPT inconclusive, DT40 TDP1 no CPT inconclusive, D3 ag 0.0 and ClpP mod 1.0%.
Screening O=C(Oc1c(Br)cc([N+](=O)[O-])cc1Br)c1cccnc1 returned D3 antag -29.1, IL1B secr inh 0.0, DT40 TDP1 CPT 18.4µM*, DT40 TDP1 no CPT inconclusive and D3 ag -10.5.
Screening O=C(NCCC1CCCCN1S(=O)(=O)c1ccccc1)C(=O)NCc1ccc(F)cc1 (stereo unspecified) returned D3 antag -13.4, IL1B secr inh -24.6, DT40 TDP1 CPT inconclusive, DT40 TDP1 no CPT 18.4µM* and D3 ag -6.8.
For CC1CCN(C(=O)Cn2c(SCC(=O)Nc3ccc(F)cc3)nc3ccccc32)CC1 the results were DT40 TDP1 CPT inconclusive, DT40 TDP1 no CPT inconclusive, D3 ag 1.4 and ClpP mod -1.9%.
Screening O=C1C(=O)c2ncccc2-c2cccnc21 returned DT40 TDP1 CPT 5.96µM*, DT40 TDP1 no CPT 5.31µM* and D3 ag 11.2.
